# Results filed as inconclusive are left out. Activity calls are given as the source filed them. Calls come from the whole dose curve; as a rule, active = well fitted cell-killing curve with a large enough effect; inconclusive = small, poorly fitted or top-dose-only effect; inactive = no such curve, though single readings can be large or run the other way. Starred links: 1 amine or outer side, 2 acyl side, 3 side chain; linkers in the order of their positions; H or OH if unused. Positions of bridges follow the written chain, without caps; N, C: chain ends. Non-standard residues stand in square brackets, D forms with d. Residues, ends and D or L forms follow the SMILES beside them. Chains are numbered I, II in the order given. Actinocin(9to1) = Cc1c2oc3c(C)ccc(C(=O)[*:1])c3nc-2c(C(=O)[*:2])c(N)c1=O; NMeV = CN[CH](C(=O)O)C(C)C; Sar = CNCC(=O)O
# Assay: qHTS of pediatric cancer cell lines to identify multiple opportunities for drug repurposing: Primary screen for A673 cells (AID 1347092); note: nearly all actives have a fitted effect of over 45% in size
# Details: A673 Ewing sarcoma viability, CellTiter-Glo ATP luminescence, 48 h; series mostly up to 46 µM
# Procedure, shortened: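 A673 cells (500-1,000 cells/well) were treated 48 hours at 37 degrees C with compounds at 11-point (0.78 nM to 46 µM) or 8-point (0.59 nM to 46 µM) dilutions. Viability read by CellTiter-Glo luminescence; concentration-response curves fitted.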
# Potency is the fitted concentration of half-maximal effect.
row,SMILES,Potency
1,Cn1c(Nc2ccc(C(F)(F)F)cc2)nc2cc(Oc3ccnc(-c4ncc(C(F)(F)F)[nH]4)c3)ccc21,2350 nM (active)
2,CC(C)(O)[C@H]1CC[C@@](C)([C@H]2[C@@H](O)C[C@@]3(C)[C@@H]4C[C@H](O[C@@H]5O[C@H](CO)[C@@H](O)[C@H](O)[C@@H]5O)[C@H]5C(C)(C)[C@@H](O[C@@H]6OC[C@@H](O)[C@H](O)[C@@H]6O)CC[C@@]56C[C@@]46CC[C@]23C)O1,inactive
3,CC(=O)O[C@H]1C[C@@H]2CC[C@H]3[C@H]4C[C@H]([N+]5(C)CCCCC5)[C@@H](OC(C)=O)[C@@]4(C)CC[C@@H]3[C@@]2(C)C[C@H]1[N+]1(C)CCCCC1,inactive
4,O=C1c2c(O)cccc2[C@@H]([C@@H]2O[C@H](CO)[C@@H](O)[C@H](O)[C@H]2O)c2cc(CO)cc(O)c21,inactive
5,OCCNC1CCCc2c1[nH]c1ccc(-c3ccccc3)cc21 (configuration not stated),23500 nM (active)
6,C=C1C(=O)O[C@H]2[C@@H]1CCC(C)=CCC[C@@]1(C)O[C@@H]21,7430 nM (active)
7,CCCNC(=O)[C@H]1O[C@H]1C(=O)N[C@H](C(=O)N1CCC[C@@H]1C(=O)OC)C(C)CC (some centres not stated),2350 nM (active)
8,CC(C)(O)Cn1c(NC(=O)c2ccc(-c3cn[nH]c3)s2)nc2cc(CN3CCOCC3)ccc21,1180 nM (active)
9,CC[C@H](CC[C@@H](C)[C@H]1CC[C@H]2[C@@H]3CC=C4C[C@@H](O)CC[C@]4(C)[C@@H]3CC[C@]12C)C(C)C,inactive
10,Nc1ccc(C(=O)Nc2cccc(-c3nc(N4CCOCC4)c4oc5ncccc5c4n3)c2)cn1,14800 nM (active)
11,CC(=O)OCC(=O)[C@@]12N=C(C)O[C@H]1C[C@H]1[C@@H]3CCC4=CC(=O)C=C[C@]4(C)[C@@H]3[C@@H](O)C[C@@]12C,inactive
12,C[C@H]1C[C@H]2[C@@H]3CCC4=CC(=O)C=C[C@]4(C)[C@@H]3C(=O)C[C@]2(C)[C@@]1(O)C(=O)CO,inactive
13,O=C1NCCc2[nH]c(-c3ccncc3)cc21,1180 nM (active)
14,Cc1noc(-c2ccc(CSCCC(=O)O)cc2)c1NC(=O)OC(C)c1ccccc1Cl (configuration not stated),inactive
15,CC[C@H]1OC(=O)[C@H](C)[C@@H](O[C@H]2C[C@@](C)(OC)[C@@H](O)[C@H](C)O2)[C@H](C)[C@@H](O[C@@H]2O[C@H](C)C[C@H](N(C)C)[C@@H]2O)[C@](C)(OC)C[C@@H](C)C(=O)[C@H](C)[C@@H](O)[C@]1(C)O,inactive
16,CC(=O)SCC(Cc1ccccc1)C(=O)NCC(=O)OCc1ccccc1 (configuration not stated),590 nM (active)
17,COc1cccc2c1C(=O)c1c(O)c3c(c(O)c1C2=O)C[C@@](O)(C(=O)CO)C[C@@H]3O[C@H]1C[C@H](N)[C@@H](O)[C@H](C)O1,372 nM (active)
18,CC(C)Oc1ccc(C(=O)N[C@H](CNC(=O)CN(C)C)Cc2ccc(-c3cn4cccc([C@H](C)O)c4n3)cc2)cc1Cl,148 nM (active)
19,N#Cc1cc(NC(=O)Nc2nnc(-c3ccncc3)s2)ccc1-c1cn[nH]c1,inactive

# Assay: qHTS of pediatric cancer cell lines to identify multiple opportunities for drug repurposing: Primary screen for SK-N-MC cells (AID 1347093)
# Details: SK-N-MC viability, CellTiter-Glo luminescence, 48 h; series mostly up to 46 µM
# Procedure, shortened: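 Metabolically active cells were quantified by ATP-dependent luminescence (CellTiter-Glo, 15 min at room temperature) following 48 h treatment. Cells had been plated at 500-1,000 per well and settled for 5 h beforehand.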
row,SMILES,Potency
1,CCCCCCCCCCCCCCCC(=O)OC[C@@H](NC(=O)C(Cl)Cl)[C@H](O)c1ccc([N+](=O)[O-])cc1,inactive
2,Cn1cc(C[C@@H](N)C(=O)O)c2ccccc21,inactive
3,Cc1cc(-c2nnc3n2CCCCC3)c(C)n1-c1ccccc1,inactive
4,O=[N+]([O-])c1cn2c(n1)OC[C@@H](OCc1ccc(OC(F)(F)F)cc1)C2,inactive
5,N[C@H]1CN(c2c(F)cc3c(=O)c(C(=O)O)cn(C4C[C@@H]4F)c3c2Cl)CC12CC2 (some centres not stated),inactive
6,C=CC1=C(C(=O)O)N2C(=O)[C@@H](NC(=O)C(=NO)c3csc(N)n3)[C@H]2SC1,inactive
7,C[C@H]1COc2c(N3CCN(C)CC3)c(F)cc3c(=O)c(C(=O)O)cn1c23,inactive
8,C=CCNC1=C2C[C@@H](C)C[C@H](OC)[C@@H](O)[C@@H](C)C=C(C)[C@H](OC(N)=O)[C@@H](OC)C=CC=C(C)C(=O)NC(=CC1=O)C2=O,1660 nM (active)
9,CCNC(=O)c1cc2c(-c3cc(OCCN4CCCC4)c(Cl)cc3Cl)nc(N)nc2s1,2640 nM (active)
10,COC(=O)[C@H](CCCN=C(N)N)NS(=O)(=O)c1ccc(C)cc1,inactive
11,Cn1cc(C=CC(=O)c2cccc(F)c2)cc1C=CC(=O)NO,2960 nM (active)
12,C[C@@H]1CC[C@@]2(OC1)OC1CC3C4CC=C5CC(O)CCC5(C)C4CCC3(C)C1[C@@H]2C (some centres not stated),inactive
13,Cn1c(Nc2ccc(C(F)(F)F)cc2)nc2cc(Oc3ccnc(-c4ncc(C(F)(F)F)[nH]4)c3)ccc21,187 nM (active)
14,CC(C)(O)[C@H]1CC[C@@](C)([C@H]2[C@@H](O)C[C@@]3(C)[C@@H]4C[C@H](O[C@@H]5O[C@H](CO)[C@@H](O)[C@H](O)[C@@H]5O)[C@H]5C(C)(C)[C@@H](O[C@@H]6OC[C@@H](O)[C@H](O)[C@@H]6O)CC[C@@]56C[C@@]46CC[C@]23C)O1,inactive
15,O=C1c2c(O)cccc2[C@@H]([C@@H]2O[C@H](CO)[C@@H](O)[C@H](O)[C@H]2O)c2cc(CO)cc(O)c21,11800 nM (active)
16,O=C(O)CCCCC(CCSCc1ccccc1)SCc1ccccc1 (configuration not stated),9350 nM (active)
17,C=C1C(=O)O[C@H]2[C@@H]1CCC(C)=CCC[C@@]1(C)O[C@@H]21,7430 nM (active)
18,CC(C)(O)Cn1c(NC(=O)c2ccc(-c3cn[nH]c3)s2)nc2cc(CN3CCOCC3)ccc21,2350 nM (active)
19,Nc1ccc(C(=O)Nc2cccc(-c3nc(N4CCOCC4)c4oc5ncccc5c4n3)c2)cn1,1180 nM (active)
20,CC(=O)OCC(=O)[C@@]12N=C(C)O[C@H]1C[C@H]1[C@@H]3CCC4=CC(=O)C=C[C@]4(C)[C@@H]3[C@@H](O)C[C@@]12C,inactive
21,COC(=O)[C@@H]1[C@H]2C[C@@H]3c4[nH]c5ccccc5c4CCN3C[C@@H]2CC[C@@H]1O,2960 nM (active)
22,"Cc1c2oc3c(C)ccc(C(=O)NC4C(=O)NC(C(C)C)C(=O)N5CCCC5C(=O)N(C)CC(=O)N(C)C(C(C)C)C(=O)OC4C)c3nc-2c(C(=O)NC2C(=O)NC(C(C)C)C(=O)N3CCCC3C(=O)N(C)CC(=O)N(C)C(C(C)C)C(=O)OC2C)c(N)c1=O (configuration not stated) (I: TVP[Sar][NMeV] / II: TVP[Sar][NMeV]; ester I:1-I:C, II:1-II:C; linker I:N-II:N via Actinocin(9to1); configuration not given here)",1 nM (active)
23,CC(=CC(=O)Nc1ccccc1C(=O)O)c1ccc2ccccc2c1,8330 nM (active)
24,O=C1NCCc2[nH]c(-c3ccncc3)cc21,4180 nM (active)
25,CC(=O)SCC(Cc1ccccc1)C(=O)NCC(=O)OCc1ccccc1 (configuration not stated),187 nM (active)
26,COc1cccc2c1C(=O)c1c(O)c3c(c(O)c1C2=O)C[C@@](O)(C(=O)CO)C[C@@H]3O[C@H]1C[C@H](N)[C@@H](O)[C@H](C)O1,235 nM (active)
27,CC(C)Oc1ccc(C(=O)N[C@H](CNC(=O)CN(C)C)Cc2ccc(-c3cn4cccc([C@H](C)O)c4n3)cc2)cc1Cl,148 nM (active)
28,N#Cc1cc(NC(=O)Nc2nnc(-c3ccncc3)s2)ccc1-c1cn[nH]c1,inactive

# Source: PubChem BioAssay (NCATS)
